RGS16-Gao: regulators of human RGS16-Galphao interaction; O15492+P09471; bead-based flow cytometry RGS16-Galphao binding, fluorescence; actives lie on both sides; binding response (% of control), % at 10 µM; hit rate 0.38% among 220,000;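 also: Galphao activated by GDP with aluminum fluoride before binding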
RGS8-Gao reg: regulators of human RGS8-Galphao interaction. AID 1423. response (percent of control binding), % at 10 µM. multiplexed bead flow cytometry, RGS8-Galphao binding; actives lie on both sides. hit rate 0.34% among 220,000; in the data active = response below about 60% or above about 140%; inactive = in between;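 also: Galphao activated as the GDP aluminium fluoride complex binding bead-coupled RGS8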
Target sequence (P09471 whole entry, looked up): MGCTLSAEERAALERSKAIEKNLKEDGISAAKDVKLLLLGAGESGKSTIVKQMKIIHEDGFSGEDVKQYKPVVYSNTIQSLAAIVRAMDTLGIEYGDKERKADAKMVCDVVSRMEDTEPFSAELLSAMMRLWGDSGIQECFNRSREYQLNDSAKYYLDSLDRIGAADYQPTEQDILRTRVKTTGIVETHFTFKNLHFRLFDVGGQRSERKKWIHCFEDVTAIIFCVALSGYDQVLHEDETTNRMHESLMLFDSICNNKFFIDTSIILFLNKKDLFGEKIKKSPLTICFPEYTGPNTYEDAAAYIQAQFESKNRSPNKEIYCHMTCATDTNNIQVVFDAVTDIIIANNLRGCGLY
GSH fluor: compound fluoresces at 488/530 nm on GSH beads | hit rate 0.25% among 190,000 | AID 1776 | fluorescence (KMESF) at 10 µM | GSH beads flow cytometry, compound fluorescence 488/530 nm; active compounds read high; in the data active = fluorescence above about 89;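 also: glutathione beads carrying GST-tagged Bcl family fusion proteins plus one bare bead set; values are compound well signal with DMSO vehicle wells as background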
RGS7-Gao: human RGS7-Galphao interaction regulation. P09471. Multiplexed bead flow cytometry, RGS7-Galphao binding; actives lie on both sides. binding response (% of control), % at 10 µM. hit rate 0.35% among 220,000. AID 1439; in the data active = binding response below about 49% or above about 150%; inconclusive = no clear call, values can overlap the other calls; inactive = in between;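 also: fluorescent Galphao held in activated GDP-AlF4 state binding bead-coupled RGS7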
RGS4-Gao reg: modulates binding of RGS4 to human Galphao. binding response (% of control), % at 10 µM. hit rate 0.33% among 220,000. AID 1415. Multiplexed bead flow cytometry; actives lie on both sides; in the data active = binding response below about 49% or above about 150%; inactive = in between;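 also: fluorescent Galphao activated with aluminum fluoride binding bead-coupled RGS4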
Avidin bead fluor: avidin bead compound fluorescence profile; Avidin beads, compound fluorescence 488/530 nm, flow cytometry; active compounds read high; fluorescence (KMESF) at 10 µM; hit rate 0.38% among 220,000; in the data active = fluorescence above about 47
RGS-Gao: regulators of human RGS4-Galphao interaction; RGS4–Galpha-o binding response, % at 10 µM; shares compounds with RGS16-Gao; AID 1504; hit rate 99% among 1,600; multiplexed bead flow cytometry, RGS–Galpha-o binding;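 also: fluorescently labeled Galpha-o bound to GDP with aluminium fluoride binding biotinylated RGS beads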
Biotin-avidin: interferes with biotinylated probe binding to avidin beads; streptavidin beads, fluorescein-biotin binding, flow cytometry; AID 1783; shares compounds with RGS16-Gao; 1,700 tested, under 10 active; inhibition, % at 10 µM;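 active = inhibition above 50%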;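 also: median green fluorescence of gated singlet beads compared with DMSO control wells; 0% = DMSO wells and 100% = complete loss of bead fluorescence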
RGS8-Gao confirm: RGS8-Galphao interaction regulation, single point confirmation; hit rate 3% among 1,700; AID 1836; binding response (% of control), % at 10 µM; shares compounds with RGS16-Gao; bead-based flow cytometry RGS8-Galphao binding, fluorescence; actives lie on both sides; in the data active = binding response below about 72% or above about 130%; inactive = in between;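 also: Galphao activated as GDP AlF4 complex before binding bead RGS8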
RGS7-Gao single: confirmation of regulators of human RGS7-Galphao interaction | shares compounds with RGS16-Gao | bead-based flow cytometry RGS7-Galphao binding; actives lie on both sides | response (percent of control binding), % at 10 µM | hit rate 7.8% among 1,700; in the data active = response below about 75% or above about 130%; inactive = in between;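 also: fluorescent Galphao activated with GDP and aluminum fluoride binding bead-coupled RGS7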
RGS16-Gao conf: confirmation of regulators of human RGS16-Galphao interaction; shares compounds with RGS16-Gao; bead-based flow cytometry, RGS16-Galphao binding; actives lie on both sides; response (% of control binding), % at 10 µM; AID 1838; hit rate 4% among 1,700; in the data active = response below about 74% or above about 130%; inactive = in between;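 also: Galphao activated as the GDP aluminium fluoride complex binding bead-coupled RGS16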
RGS4-Gao single: RGS4-Galphao interaction regulation, single point confirmation | AID 1840 | RGS4-Galphao binding, multiplexed bead flow cytometry; actives lie on both sides | binding response (% of control), % at 10 µM | hit rate 4% among 1,700 | shares compounds with RGS16-Gao; in the data active = binding response below about 74% or above about 130%; inactive = in between
RGS19-Gao conf: confirmation of regulators of human RGS19-Galphao interaction | shares compounds with RGS16-Gao | bead-based flow cytometry RGS19-Galphao binding; actives lie on both sides | response (percent of control binding), % at 10 µM | hit rate 5% among 1,700; in the data active = response below about 50% or above about 160%; inactive = in between;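 also: 100% = no compound control and 0% = blank background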
Target sequence (P09471 whole entry, looked up): as above
Target sequence (P49795 whole entry, looked up): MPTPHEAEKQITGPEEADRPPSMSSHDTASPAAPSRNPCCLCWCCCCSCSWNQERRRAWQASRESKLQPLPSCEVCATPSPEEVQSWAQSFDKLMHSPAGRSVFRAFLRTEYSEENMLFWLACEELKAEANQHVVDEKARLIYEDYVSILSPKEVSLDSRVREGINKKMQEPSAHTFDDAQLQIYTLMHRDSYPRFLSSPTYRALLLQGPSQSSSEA
An asterisk follows results filed as active; u = inconclusive; x = no result shown; [ ] = remark or other dose. In the library only some 1.2% were active in any assay of this set; here they are far more common. Unless noted, no rule for the calls is given here.

SMILES	RGS16-Gao	RGS8-Gao reg	GSH fluor	RGS7-Gao	RGS4-Gao reg	Avidin bead fluor	others
O=C1NC(=O)C2(Cc3ccccc3N3CCCC32)C(=O)N1 (centres undefined)	87.2	94.5	32	99.6	100.8	8
COc1ccccc1-n1c(O)c(C=Nc2c(C)n(C)n(-c3ccccc3)c2=O)c(=O)[nH]c1=O	99.8	102.1	261*	101.8	99.5	8
C=CCn1c(O)c(C(C)=NCCc2ccccc2)c(=O)[nH]c1=O	99.1	101.6	24	98.9	98.8	51*
C[C@@H]1C2C[C@@]34COC(=O)C3=CC=C[C@H]4[C@@]13C[C@H](c1ccoc1)O[C@@H]3O2	74.5	98.4	19	104.9	101.4	6
CCOP(=O)(OCC)C(O)c1ccccc1 (centres undefined)	101.4	103.7	x	u	107.5	4
CN(C)CCN=Cc1c(O)n(-c2cccc(C(F)(F)F)c2)c(=O)[nH]c1=O	108.8	98.1	266*	97.2	100.2	10
CCC(=NCCN1CCOCC1)c1c(O)n(-c2ccccc2C)c(=O)[nH]c1=O	149.6	110.4	26	106.1	104.5	11
O=c1[nH]c(=O)n(Cc2ccc(F)cc2)c(O)c1C=NCCCO	106.7	96.9	17	155.6*[activator]	109.5	122*	RGS-Gao=109.5*;Biotin-avidin=-1.4;RGS8-Gao confirm=97.7;RGS7-Gao single=95.2;RGS16-Gao conf=96.2;RGS4-Gao single=97.0;RGS19-Gao conf=98.7
CN1C2c3ccccc3C3C4c5ccccc5C(C31)C(C2[N+](=O)[O-])N4C (centres undefined)	106.7	102.0	x	u	104.5	3
CC(=O)OC1(c2ccccc2)CCN(C2CCCCC2)CC1C (centres undefined)	109.2	104.4	17	106.6	106.7	6
Cc1c2ccncc2c(C)c2c1[nH]c1ccccc12	77.9	92.1	18	128.4	153.9*[activator]	15	Biotin-avidin=-0.2;RGS8-Gao confirm=94.4;RGS7-Gao single=76.0;RGS16-Gao conf=89.3;RGS4-Gao single=84.1;RGS19-Gao conf=72.0
COP(=O)(OC)C(NC(C)=O)C(Cl)(Cl)Cl (centres undefined)	104.4	105.2	18	102.5	107.3	6
Cc1ccc(C(=O)N[C@@H](C)CN2C3=NC[C@H](Cc4ccccc4)N3C[C@H]2Cc2ccc(O)cc2)cc1Br	76.9	91.0	x	u	72.8	7
CC1(C)CN=C(Nc2ccc(F)c(Cl)c2)S1	104.6	102.1	x	u	105.0	3
CCn1c(=O)n(CC)c2cc([N+](=O)[O-])c(N3CCNCC3)cc21	100.5	100.2	19	107.3	101.8	6
O=C(COc1ccc2ccccc2c1)N1CCN(CC2CC3C=CC2C3)CC1 (centres undefined)	110.4	103.8	17	112.2	100.1	50*
O=c1c2ccccc2[nH]c(=S)n1-c1ccc2c(c1)OCCO2	95.7	98.8	x	u	97.8	7
C=CCn1c(O)c(C=NCCN(C)C)c(=O)[nH]c1=O	97.1	102.3	4	93.0	93.2	16
CCOP(=O)(OCC)C(O)c1cccnc1 (centres undefined)	113.4	109.1	x	u	131.8	81*
COC(=O)c1c(C)n(Cc2ccc3c(c2)OCO3)c2ccc(O)cc12	112.7	100.5	49	104.1	106.5	41
C=CCn1c(O)c(C(CC)=NCCc2ccccc2)c(=O)[nH]c1=O	98.2	97.8	56	98.1	99.0	8
Cc1cc(OC(=O)N(C)C)nc(-c2ccc(C)c(Cl)c2)n1	102.1	100.2	x	u	100.1	7
CC(=NCCN1CCOCC1)c1c(O)n(-c2ccccc2C)c(=O)[nH]c1=O	3.0*	28.1*	12	9.2*	-2.9*	x
Cn1cnnc1Sc1cc(N2CCNCC2)ccc1[N+](=O)[O-]	108.0	103.8	x	u	107.3	3
Cc1ccc(NP(=O)(Oc2ccccc2F)Oc2ccccc2F)cc1	98.4	97.2	20	107.3	97.9	48*
SMILES	RGS16-Gao	RGS8-Gao reg	GSH fluor	RGS7-Gao	RGS4-Gao reg	Avidin bead fluor	others
NNc1n[nH]c(=S)n1N	144.4	104.1	x	u	143.9	88*
Cc1n[nH]c(C)c1CCN	104.8	101.7	16	102.2	103.5	59*
CC[n+]1c(SC)ccc2cc(OC)ccc21	102.2	100.7	11	101.2	101.3	15
CC1Oc2cc3c(-c4c(O)cc(O)c5c(O)c6c(cc45)OC(C)C(C)C6=O)c(O)cc(O)c3c(O)c2C(=O)C1C (centres undefined)	15.0*	36.3*	x	u	13.7*	0
CC(C)(C)c1nc(NCc2ccc3c(c2)OCO3)c2nnn(Cc3ccccc3Cl)c2n1	103.8	100.0	141*	101.6	100.9	4
S=C1CN=C(c2ccccc2Cl)c2cc(Cl)ccc2N1	99.6	99.8	119*	94.2	95.0	5
CN(C)P(=O)(NC(=O)c1cccn1C)N(C)C	102.5	101.9	8	105.3	104.4	14
CCOP(=O)(OCC)C(NC(=O)c1cccc([N+](=O)[O-])c1)C(Cl)(Cl)Cl (centres undefined)	94.1	97.8	x	u	94.6	4
CCOC(=O)N1CCC(NC(=O)CCc2nc(C3=CCN(C)CC3)no2)CC1	109.5	101.1	23	189.7*[activator]	124.9	166*	RGS-Gao=124.9*
Clc1cc(Cl)cc(NC2=NCCS2)c1	-16.7*	16.9*	x	u	-28.9*	-3	Biotin-avidin=0.0;RGS8-Gao confirm=103.3;RGS7-Gao single=106.1;RGS16-Gao conf=102.1;RGS4-Gao single=105.6;RGS19-Gao conf=98.2
